Pf Dd2 inh: P. falciparum Dd2 growth inhibitors, primary screen, SYBR Green fluorescence, single dose replicates. 94,000 tested, 2.3% active. 72 h; hits give low values. activity change, % at 10 µM; in the data active = activity change below about -80%; inconclusive = no clear call, values can overlap the other calls
C diff growth: C. difficile growth inhibitors, primary screen, HTS; Clostridium difficile clinical isolate growth, OD600, 24 h; hits give low values; growth activity, negative = inhibition, % at 16 µg/mL (by protocol); 86,000 tested, 0.25% active; AID 1259249, 2017;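 active = mean growth activity at or below -80% and every replicate also at or below -80%; inconclusive = mean at or below -80% but some replicate above -80%; inactive = mean growth activity above -80%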;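 note: 0% = DMSO wells and -100% = levofloxacin 16 µg/mL wells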
T cruzi growth: T. cruzi intracellular proliferation inhibitors, primary screen, cell-based, beta-gal Tulahuen parasites, NIH3T3 host, luminescence. T. cruzi beta-gal in NIH3T3, GalScreen luminescence, 90 h. inhibition, % at 8.34 µM. 77,000 tested, 5.9% active;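 active = mean inhibition above about 93%, with at least 55% of replicates each passing it, limit read from the data, passing the limit was not always enough; inconclusive = only one of those two conditions holds; inactive = neither condition holds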
* marks the source's active call; other numbers are inactive results; ? = inconclusive; . = no result given. Hits are enriched below; roughly 6.8% of the tested compounds scored in any of these assays.

SMILES	Pf Dd2 inh	C diff growth	T cruzi growth
C[C@H](CO)N1C[C@H](C)[C@H](CN(C)S(C)(=O)=O)Oc2cc(-c3ccccc3)ccc2S1(=O)=O	-8	-2	24
C[C@H](CO)N1C[C@H](C)[C@@H](CN(C)C(=O)[C@H](C)c2ccccc2)OCc2ccccc2-c2c(n(C)c3ccccc23)C1=O	-94*	10	.
COc1cccc(C#Cc2cnc3c(c2)C(=O)N([C@H](C)CO)C[C@@H](C)[C@H](CN(C)C(=O)C2CCOCC2)O3)c1	-50	1	.
C[C@@H]1CCCCO[C@@H](CN(C)C(=O)Nc2ccc(F)cc2)[C@@H](C)CN([C@H](C)CO)C(=O)c2cc(NC(=O)Nc3ccccc3)ccc2O1	72	9	-5
C[C@@H]1CN([C@H](C)CO)C(=O)c2cccc(NC(=O)CCCCCC(=O)Nc3ccccc3N)c2O[C@@H]1CN(C)Cc1ccc(C(F)(F)F)cc1	-92*	-2	.
Cc1ccc(-c2ccc([C@H]3[C@@H](CO)N4C(=O)CN(C(=O)Nc5cccc(F)c5)C[C@H]34)cc2)cc1	-84*	14	.
C[C@H](NC(=O)C[C@H]1CC[C@H](NC(=O)C2CC2)[C@@H](CO)O1)c1ccccc1	21	1	.
COc1ccc2c3c(n(C)c2c1)[C@@H](CO)N(C)CC31CN(C(=O)c2ccc3c(c2)OCO3)C1	-43	2	.
N#C[C@@H]1[C@H](c2ccc(C#Cc3ccc(F)cc3)cc2)[C@@H](CO)N1c1nc(-c2ccccc2)cs1	42	8	36
C[C@H](CO)N1C[C@H](C)[C@@H](CN(C)C(=O)Nc2ccc(F)cc2)Oc2ccc(NS(=O)(=O)c3ccccc3)cc2C1=O	-1	-4	5
COc1ccc(S(=O)(=O)Nc2ccc3c(c2)CC(=O)N([C@H](C)CO)C[C@H](C)[C@@H](CN(C)CC2CCCCC2)O3)cc1	-13	-5	91
COc1ccccc1C#Cc1ccc([C@@H]2[C@@H](CO)N(C(=O)C3CCC3)[C@H]2C#N)cc1	-67	-6	91
C[C@H](CO)N1C[C@H](C)[C@H](CN(C)C(=O)Nc2ccccc2)OCCCC[C@H](C)Oc2ccc(NC(=O)Nc3ccccc3)cc2C1=O	-12	-5	67
C[C@@H]1CN([C@H](C)CO)C(=O)c2cc(NC(=O)Nc3ccc4c(c3)OCO4)ccc2O[C@@H](C)CCCCO[C@H]1CN(C)Cc1ccc(Cl)c(Cl)c1	-89*	12	96
CN(C)CC(=O)N1[C@@H](C#N)[C@@H](c2ccc(C#CC3CCCC3)cc2)[C@@H]1CO	9	14	92
C[C@@H]1CN([C@H](C)CO)C(=O)c2cccc(NC(=O)c3ccc(-c4nccs4)cc3)c2O[C@H]1CN(C)Cc1ccc(C(F)(F)F)cc1	-91*	.	96
COc1ccc(CN2CC3(CCN(C(=O)Cc4ccncc4)CC3)c3c([nH]c4cc(OC)ccc34)[C@@H]2CO)cc1	-86*	32	.
COc1ccc(S(=O)(=O)Nc2ccc3c(c2)C(=O)N([C@H](C)CO)C[C@@H](C)[C@@H](CN(C)C(=O)Nc2ccccc2)OCCCC[C@@H](C)O3)cc1	-80	0	21
COc1ccc(CNC(=O)C[C@@H]2CC[C@H](NC(=O)CN(C)C)[C@H](CO)O2)cc1	9	.	29
CCCN(C)C[C@H]1Oc2cc(C#Cc3cccnc3)ccc2S(=O)(=O)N([C@H](C)CO)C[C@@H]1C	-82*	-8	89
COc1ccc(C#Cc2ccc([C@@H]3[C@H]4CN(C(=O)c5ccncc5)CC(=O)N4[C@H]3CO)cc2)cc1	-24	-10	.
COc1ccc(NC(=O)Nc2ccc3c(c2)C(=O)N([C@H](C)CO)C[C@@H](C)[C@H](CN(C)S(=O)(=O)c2ccc(F)cc2)OCCCC[C@@H](C)O3)cc1	-82*	1	118
COc1ccc2c3c(n(C)c2c1)[C@H](CO)N(CC1CC1)CC31CCN(Cc2ccc(F)cc2)CC1	-85*	12	.
CC(C)CC#Cc1cnc2c(c1)C(=O)N([C@@H](C)CO)C[C@H](C)[C@@H](CN(C)S(C)(=O)=O)O2	33	-5	23
C[C@@H]1CN([C@@H](C)CO)C(=O)Cc2cc(NC(=O)C3CCCCC3)ccc2O[C@@H]1CN(C)Cc1ccc(C(=O)O)cc1	-10	0	36
SMILES	Pf Dd2 inh	C diff growth	T cruzi growth
CCCNC(=O)N1CC2(CN(C(=O)C3CCC3)C2)c2c([nH]c3cc(OC)ccc23)[C@@H]1CO	-84*	-5	.
CO[C@H]1CN(C)C(=O)c2cc(NS(C)(=O)=O)ccc2OC[C@H](C)N(C(=O)CN(C)C)C[C@H]1C	0	-3	28
C[C@H]1CN([C@@H](C)CO)S(=O)(=O)c2ccc(/C=C/c3ccccc3)cc2O[C@H]1CN(C)C(=O)c1ccccc1	?	22	125*
CC(C)NC(=O)Nc1cccc2c1O[C@@H](CN(C)Cc1ccc(C(=O)Nc3ccccc3N)cc1)[C@@H](C)CN([C@@H](C)CO)C2=O	-20	-2	.
C[C@H](CO)N1C[C@H](C)[C@@H](CN(C)C(=O)Nc2ccc3c(c2)OCO3)Oc2cc(C#Cc3cccnc3)ccc2S1(=O)=O	-47	-2	93
COc1ccc(S(=O)(=O)Nc2ccc3c(c2)C(=O)N([C@@H](C)CO)C[C@@H](C)[C@@H](CN(C)S(=O)(=O)c2c(C)noc2C)OCCCC[C@@H](C)O3)cc1	-50	-14	90
C[C@H](CO)N1C[C@H](C)[C@@H](CN(C)C(=O)CN2CCOCC2)Oc2cc(/C=C/c3ccccc3)ccc2S1(=O)=O	-19	-3	15
COc1ccc(NC(=O)Nc2ccc3c(c2)C(=O)N([C@@H](C)CO)C[C@H](C)[C@H](CN(C)CC2CCCCC2)OCCCC[C@H](C)O3)cc1	-84*	-7	68
COc1ccc2c3c([nH]c2c1)[C@@H](CO)N(C(=O)c1cccnc1)CC31CN(C(=O)c2cccnc2)C1	28	0	.
CO[C@@H]1CN(C)C(=O)c2cc(NC(=O)Nc3ccc(Cl)c(Cl)c3)ccc2OC[C@@H](C)NC[C@@H]1C	-86*	-97*	-58
CCC(=O)N1CCC2(CC1)CN(Cc1cccc(Cl)c1)[C@@H](CO)c1[nH]c3cc(OC)ccc3c12	-77	0	.
C[C@@H]1CN([C@H](C)CO)C(=O)c2cc(C3=CCCC3)cnc2O[C@H]1CN(C)C(=O)C1CC1	11	.	-27
C[C@H]1CCCCO[C@@H](CN(C)Cc2ccc3c(c2)OCO3)[C@@H](C)CN([C@@H](C)CO)C(=O)c2cc(NC(=O)Nc3ccccc3)ccc2O1	-82*	12	94
CC(C)(C)[S@](=O)N1Cc2cc(C(=O)N[C@H]3CCN(Cc4ccccc4)C3)nc(-c3cccc(-c4ccncc4)c3)c2[C@@H]1CCO	-78	-6	.
C[C@@H]1CCCCO[C@@H](CN(C)C(=O)Cc2ccccc2)[C@H](C)CN([C@H](C)CO)C(=O)c2cc(NS(=O)(=O)c3cn(C)cn3)ccc2O1	13	-2	-20
CN(C)C(=O)[C@@H]1[C@@H](CO)[C@@H]2Cn3c(ccc(-c4ccccc4)c3=O)[C@H]1N2CC1CCCC1	5	-2	87
Cc1ccc(S(=O)(=O)N(C)C[C@@H]2Oc3ncc(-c4ccccc4)cc3C(=O)N([C@H](C)CO)C[C@@H]2C)cc1	-30	-5	27
CN1CCN(C(=O)C[C@@H]2CC[C@@H]3[C@@H](COc4ccc(NC(=O)C5CCC5)cc4C(=O)N3C)O2)CC1	23	0	.
C[C@H](CO)N1C[C@H](C)[C@@H](CN(C)C(=O)C2CCCCC2)OCCCC[C@H](C)Oc2ccc(NS(=O)(=O)c3ccc(Cl)cc3)cc2C1=O	25	-3	67
CCC(=O)N1CC2(C1)CN(C(=O)c1ccccn1)[C@@H](CO)c1c2c2ccc(OC)cc2n1C	35	2	.
CO[C@H]1CN(C)C(=O)c2cc(NC(=O)Nc3ccc(Cl)c(Cl)c3)ccc2OC[C@H](C)NC[C@@H]1C	-16	-97*	-56
CCCC(=O)N1CC2(C1)CN(Cc1ccc(Cl)cc1)[C@H](CO)c1[nH]c3cc(OC)ccc3c12	-90*	2	.
